# Laboratory results as given in PubChem BioAssay (NCI).
# The panel holds about 79,000 compounds, 15% with a hit somewhere; the sample as a whole holds those more often. Unmarked numbers belong to inactive results. Activity calls are given as the source filed them. Cut-off read from the data, not from the text of the source: active = growth inhibition above about 70%; inactive = the rest.
# How the values were obtained:
# [1] = NCI Yeast Anticancer Drug Screen. Data for the rad50 strain (AID 155);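 note: 0% = growth of vehicle-only cultures of the same strain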; conditions: S. cerevisiae rad50 strain growth inhibition, stronger effect = higher value
# Method in brief: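 Compounds were tested on a yeast strain with an engineered DNA damage repair alteration; the reported value is growth inhibition normalised to vehicle treatment.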
# [2] = NCI Yeast Anticancer Drug Screen. Data for the mec2-1 strain (AID 157); conditions: S. cerevisiae mec2-1 strain, stronger effect = higher value
# Method in brief: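 Compounds were applied to mec2-1 yeast cells. Their growth was then compared with that of vehicle-treated cultures to give growth inhibition.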
# [3] = NCI Yeast Anticancer Drug Screen. Data for the sgs1 mgt1 strain (AID 161);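 note: 0% = growth of cultures given vehicle only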; conditions: S. cerevisiae sgs1 mgt1 strain, stronger effect = higher value
# Method in brief: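 Compounds are added to genetically altered yeast, and growth is compared with cultures given vehicle alone to give percent inhibition.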
# [4] = NCI Yeast Anticancer Drug Screen. Data for the cln2 rad14 strain (AID 165);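 note: 0% = growth equal to vehicle treated cultures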; conditions: S. cerevisiae cln2 rad14 strain, stronger effect = higher value
# Method in brief: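 Strain: cln2 rad14 yeast, altered in cell cycle control and DNA damage repair. Read-out: growth inhibition vs vehicle.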
# [5] = NCI Yeast Anticancer Drug Screen. Data for the bub3 strain (AID 167); conditions: S. cerevisiae bub3 mutant strain, stronger effect = higher value
# Method in brief: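 Growth of a checkpoint-deficient yeast mutant is measured after compound exposure. Values represent inhibition relative to vehicle.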
# [6] = NCI Yeast Anticancer Drug Screen. Data for the mlh1 rad18 strain (AID 175); conditions: S. cerevisiae mlh1 rad18 strain growth inhibition, stronger effect = higher value
# Method in brief: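 A repair-deficient yeast strain is exposed to test compound, and growth is scored relative to vehicle-treated controls.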
# [7] = at 5.0 µM (retest, dose inferred, filed as 0.5)
# [8] = at 50.0 µM (retest, dose inferred, filed as 5.0)
Compound,"growth inhibition [1, 7]","growth inhibition [1, 8]",growth inhibition ([1]; at 50.0 µM),"growth inhibition [2, 7]","growth inhibition [2, 8]",growth inhibition ([2]; at 50.0 µM),"growth inhibition [3, 7]","growth inhibition [3, 8]",growth inhibition ([3]; at 50.0 µM),"growth inhibition [4, 7]","growth inhibition [4, 8]",growth inhibition ([4]; at 50.0 µM),"growth inhibition [5, 7]","growth inhibition [5, 8]",growth inhibition ([5]; at 50.0 µM),"growth inhibition [6, 7]","growth inhibition [6, 8]",growth inhibition ([6]; at 50.0 µM)
O=[N+]([O-])c1ccc(C(Nc2ccccc2)c2ccc3cccnc3c2O)cc1 (stereo not given),-5%,83% (active),71.9% (active),-1%,82% (active),80% (active),-10%,85% (active),76% (active),-37%,79% (active),81.3% (active),-11%,85% (active),58.6%,4%,85% (active),82.2% (active)
COc1ccccc1/C=C/c1ccnc2ccccc12,31%,97% (active),72.7% (active),15%,97% (active),90.2% (active),24%,98% (active),88% (active),13%,84% (active),65.1%,24%,97% (active),84.8% (active),24%,96% (active),91.7% (active)
CCC(CC)C(=O)O.[Ag],99% (active),99% (active),99.2% (active),99% (active),99% (active),99.6% (active),99% (active),99% (active),99.6% (active),99% (active),99% (active),99.2% (active),100% (active),99% (active),99.1% (active),99% (active),99% (active),99.2% (active)
CCc1ccc(C(=O)O)c2ccccc12,-8%,81% (active),68.1%,8%,48%,24.9%,-2%,72% (active),35.1%,8%,69%,51.6%,-6%,62%,8.4%,-1%,85% (active),51.6%
[C-]#[N+]C(C)(c1ccccc1)c1ccccc1,-117%,70% (active),95.5% (active),-34%,47%,93.2% (active),-48%,79% (active),95.5% (active),-59%,47%,90.1% (active),-45%,80% (active),94.2% (active),-101%,76% (active),94.4% (active)
O=C1C(Cl)=C(c2ccc([N+](=O)[O-])cc2)C(=O)c2c(O)cccc21,79% (active),95% (active),90% (active),100% (active),99% (active),93.3% (active),28%,95% (active),91.7% (active),82% (active),97% (active),90% (active),99% (active),94% (active),90.8% (active),99% (active),97% (active),88.3% (active)
CCCCCCCCCCCC(=O)OCC1CO1 (stereo not given),-6%,-26%,-11.7%,-13%,-8%,-4.65%,6%,1%,24.6%,29%,-55%,34%,9%,-44%,-6.5%,-16%,3%,-11.4%
CCN(CC)CCC(=O)NC1c2ccc(Cl)cc2Oc2c(C)cccc21 (stereo not given),-23%,21%,54.6%,-1%,-7%,-14.2%,2%,19%,40.6%,18%,51%,15.2%,3%,7%,-30.5%,8%,44%,17.6%
O=C(NCCCNCCCCNCCCNC(=O)c1cc(-c2ccccc2)nc2ccccc12)c1cc(-c2ccccc2)nc2ccccc12,49%,98% (active),90.2% (active),25%,99% (active),93.2% (active),34%,99% (active),92.8% (active),30%,98% (active),91.1% (active),33%,64%,92.2% (active),46%,99% (active),90% (active)
COc1ccc2nc(NC(=O)Nc3c(Cl)cccc3Cl)sc2c1,13%,99% (active),98.4% (active),-3%,99% (active),99.3% (active),20%,99% (active),99% (active),15%,98% (active),97.6% (active),2%,99% (active),98.7% (active),30%,98% (active),98.3% (active)
COC(=O)CC1c2cc(OC)c3cccc(OC)c3c2CCC1(C)C(=O)OC (stereo not given),94% (active),89% (active),45.8%,94% (active),90% (active),18.4%,95% (active),95% (active),93.2% (active),91% (active),90% (active),73% (active),95% (active),90% (active),77.2% (active),94% (active),91% (active),13.7%
C=C1CC(c2ccc(OCCCN3C(=O)c4ccccc4C3=O)cc2)OC1=O (stereo not given),33%,71% (active),10.1%,30%,82% (active),-3.6%,28%,67%,15%,23%,63%,29.1%,33%,80% (active),8.8%,34%,86% (active),-6%
CC(C)(C)C1=CC(=CC=C2C=CN(CCO)C=C2)C=C(C(C)(C)C)C1=O,-2%,98% (active),29.1%,0%,28%,35.5%,-3%,51%,24.6%,0%,60%,31.8%,-5%,28%,31.6%,-6%,73% (active),97% (active)
O=[N+]([O-])c1ccc(Sc2ccc([N+](=O)[O-])o2)cc1,95% (active),99% (active),13.9%,94% (active),100% (active),16.5%,95% (active),100% (active),52.1%,89% (active),99% (active),-9.05%,98% (active),99% (active),60.7%,97% (active),99% (active),59.8%
N=C(N)SCc1cc(Cl)cc(Cl)c1O,8%,20%,55.2%,4%,-6%,-1.85%,1%,1%,16%,-18%,-72%,-2%,-14%,-19%,-9.35%,-5%,42%,80.2% (active)
O=C1C=CC(=O)N1Cc1ccccc1,98% (active),99% (active),99.3% (active),100% (active),100% (active),99.7% (active),97% (active),99% (active),99.5% (active),97% (active),100% (active),99% (active),99% (active),100% (active),99.3% (active),95% (active),100% (active),99.2% (active)
CN(C)NC(=S)C(F)(F)F,-1%,87% (active),95.5% (active),1%,79% (active),56.7%,0%,84% (active),97.8% (active),-4%,85% (active),44%,0%,85% (active),37.6%,-2%,79% (active),77% (active)
CCCCCCCCCCCC(=O)OCCN(CC)CC,3%,99% (active),95.8% (active),-1%,99% (active),98.6% (active),4%,99% (active),65.5%,0%,99% (active),97.9% (active),-3%,98% (active),93.2% (active),-2%,99% (active),98% (active)
O=S(c1ccccc1)c1c(Cl)c(Cl)nc(Cl)c1Cl (stereo not given),97% (active),99% (active),99.2% (active),99% (active),99% (active),99.6% (active),99% (active),99% (active),99.5% (active),95% (active),99% (active),99.6% (active),98% (active),99% (active),99.5% (active),99% (active),99% (active),99.5% (active)
O=C1NC(=O)C(Cc2ccccc2)(Cc2ccccc2)S1,5%,98% (active),99.2% (active),10%,99% (active),99.4% (active),-16%,98% (active),99.3% (active),21%,99% (active),99.2% (active),17%,99% (active),99.5% (active),6%,99% (active),99.2% (active)
